Screening results as filed in PubChem BioAssay.
Only some compounds are listed: those with a hit (about 15% of all), similar ones and a draw of the others.
ALOX12 inh – Primary qHTS assay for inhibitors of human arachidonate 12S-lipoxygenase (ALOX12): Round 2. AID 1671190, 2021. Potency, µM (titrated, usually from 108 µM), without a hit: top-dose activity change, negative = inhibition, usual class: inhibitors. hit rate 1.1% among 580,000. purified 12hLO, xylenol orange hydroperoxide absorbance. Polyunsaturated fatty acid lipoxygenase ALOX12 (Homo sapiens), P18054
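Purified human 12hLO (150 nM final) in 25 mM Hepes, 0.01% Triton X-100, pH 7.0 was preincubated 15 min at room temperature with compound. Then 40 uM arachidonic acid was added, 30 min. Hydroperoxide was read by Fe-XO absorbance ratio 573/405 nm.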
RORg inh – qHTS for inhibitors of ROR gamma transcriptional activity; AID 2551, 2010; hit rate 5.4% among 310,000; Potency, µM (series often up to 53.6 µM), for inactives: top-dose activity change, negative = inhibition, usual class: inhibitors; Drosophila S2 Gal4-RORgamma UAS-luciferase reporter, 20 h; Nuclear receptor ROR-gamma (Mus musculus), P51450; note: nearly all actives have a fitted effect of over 60% in size
Target sequence (P51450 whole entry, looked up, the tested form may be a part): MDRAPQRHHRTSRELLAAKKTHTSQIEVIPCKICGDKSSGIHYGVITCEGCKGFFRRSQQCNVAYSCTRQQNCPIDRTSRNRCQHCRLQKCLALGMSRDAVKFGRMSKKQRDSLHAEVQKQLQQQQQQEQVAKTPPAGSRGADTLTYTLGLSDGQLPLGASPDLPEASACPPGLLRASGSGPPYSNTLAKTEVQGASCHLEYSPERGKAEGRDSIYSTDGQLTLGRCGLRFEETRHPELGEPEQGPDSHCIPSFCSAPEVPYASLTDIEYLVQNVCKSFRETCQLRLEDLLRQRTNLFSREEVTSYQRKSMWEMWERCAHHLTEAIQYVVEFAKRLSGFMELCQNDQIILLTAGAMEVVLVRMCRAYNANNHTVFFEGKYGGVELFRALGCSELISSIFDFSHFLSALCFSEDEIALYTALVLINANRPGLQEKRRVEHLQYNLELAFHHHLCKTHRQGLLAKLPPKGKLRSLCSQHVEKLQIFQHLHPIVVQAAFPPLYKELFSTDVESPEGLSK
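Luminescence from a UAS-regulated Photinus luciferase reporter in stably transfected Drosophila Schneider cells is measured; decreased signal marks ROR gamma inhibition. Fusion expression is induced by 700 uM copper sulfate for 20 hr.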
TDP1 cell noCPT – qHTS for Inhibitors of human tyrosyl-DNA phosphodiesterase 1 (TDP1): qHTS in cells in absence of CPT; hit rate 15% among 420,000; DT40 Tdp1-/- hTDP1 cells, no CPT, ATP luminescence, 48 h; Potency, µM (series often up to 46.2 µM), for inactives: at the highest dose activity change, negative = growth inhibition, hits mostly inhibitors; note: nearly all actives have a fitted effect of over 55% in size
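Stably hTDP1-transfected Tdp1-null chicken DT40 cells were treated with library compounds minus camptothecin and grown for at least 48 hr at 37 °C, after which cellular ATP was quantified by luminescence.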
VP16 counter – VP16 counterscreen qHTS for inhibitors of ROR gamma transcriptional activity | Potency, µM (top dose mostly 53.6 µM), for the others: at the top dose activity, negative = inhibition, actives largely listed as inhibitors | Drosophila S2 Gal4-VP16 UAS-luciferase, luminescence, 20 h | hit rate 3.5% among 310,000;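 note: Gal4-VP16 expression switched on by copper sulfate through the metallothionein promoter; nearly all actives have a fitted effect of over 50% in size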
ELG1 repair inh – qHTS screen for small molecules that inhibit ELG1-dependent DNA repair in human embryonic kidney (HEK293T) cells expressing luciferase-tagged ELG1; HEK293T ELG1-luciferase reporter, luminescence, 16 h; DNA damage induced by 5-fluorouridine; Potency, µM (titrated, usually from 46.1 µM), for the others: at the top dose activity change, negative = inhibition, most hits filed as inhibitors; hit rate 2.3% among 330,000; note: nearly all actives have a fitted effect of over 55% in size
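Cells (2,000 per well) received 5-fluorouridine plus test compound or DMSO and were incubated 16 hr at 37 °C, 5% CO2. Luciferase activity was read by luminescence 30 min after ONE-Glo addition; signal suppression marked inhibition of damage-induced ELG1 function.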
TDP1 cell CPT – qHTS for Inhibitors of human tyrosyl-DNA phosphodiesterase 1 (TDP1): qHTS in cells in presence of CPT | Potency, µM (titrated, usually from 46.2 µM), for inactives: at the highest dose activity change, negative = growth inhibition, most hits filed as inhibitors | hit rate 12% among 420,000 | chicken DT40 Tdp1-/-;hTDP1 cells + 20 nM CPT, ATP luminescence, 48 h; note: nearly all actives have a fitted effect of over 55% in size
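Chicken DT40 Tdp1-/- cells stably complemented with human TDP1 were seeded at 400 cells/well in medium containing 20 nM camptothecin, exposed to pin-transferred compounds, and grown at 37 °C for at least 48 hr. Viability was read as ATP luminescence.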
* marks the source's active call; other numbers are inactive results; ? = inconclusive; . = not tested or not shown; ! = not confirmed by another sample; [ ] = dose if it differs, or a comment. Calls come from the whole dose curve; as a rule, active = well fitted curve in the direction sought with a large enough effect; inconclusive = small, poorly fitted or top-dose-only effect, or another doubt; inactive = no such curve, though single readings can be large; an effect the other way counts as inactive or inconclusive. % is set by controls: 0 for no effect and ±100 for the full control effect; potency is the fitted concentration of half-maximal effect.

SMILES	ALOX12 inh	RORg inh	TDP1 cell noCPT	VP16 counter	ELG1 repair inh	TDP1 cell CPT
Cc1ccc(NS(=O)(=O)c2cccc(C(=O)NCC(c3ccco3)N3CCCCC3)c2)cc1 (stereo not drawn)	.	.	?	.	-23%	26µM*
CCc1nnc([C@@H]2CC(F)(F)CN2C(=O)COc2ccccc2)o1	40%	.	.	.	.	.
Nc1nc(SCC(=O)Nc2ccccc2)nc2nc3c(cc12)CCCC3	4%	?	13µM*	-13%	?	-22%
O=C1CCCCN1CC(=O)N1CCCC(c2ccccc2)(c2ccccc2)C1	89%	.	.	.	.	.
c1ccc(-c2nnc(-c3ccccc3)nn2)cc1	175%	-1%	-10%	5%	?	?
Cc1ccc(NC(=O)COC(=O)CCC(=O)c2ccc(C(C)(C)C)cc2)c([N+](=O)[O-])c1	2%	9%	15µM*	-20%	0%	?
Cc1[nH]nc2ccc(-c3cncc(OC[C@@H](N)Cc4ccccc4)c3)cc12	7.7µM*	.	.	.	.	.
NC(=O)C1CCCN(C(=O)CCc2ncc(-c3ccc(F)cc3)o2)C1 (stereo not drawn)	-3%	.	.	.	.	.
O=C1Nc2ccccc2CC12CN([S+](=O)([O-])c1cccs1)C2	-1%[6.33 µM]	.	.	.	.	.
CC(=O)O[C@@H]1[C@@H](O)CN[C@@H]1Cc1ccccc1	.	0.5µM*	.	0.28µM*	.	.
Cc1cnc(-c2ccccc2)n1C1CCCN(C(=O)C(C)C)C1 (stereo not drawn)	43%	.	.	.	.	.
Cc1nn(CCCC(=O)Nc2cc(Oc3ccccc3)cc([N+](=O)[O-])c2)c(C)c1[N+](=O)[O-]	8%	2µM*	?	?	?	?
COc1ccc(CNC(=O)C2CCN(C(=O)c3ncn4c3COC(c3ccccc3)C4)CC2)cc1 (stereo not drawn)	13%	.	.	.	.	.
CCN(Cc1cc2cccc(C)c2[nH]c1=O)C(=O)c1ccccc1OC	5%	15%	23µM*	-12%	-8%	?
CC(=O)Nc1ccc(NC(=O)CCNc2c(-c3ccc(F)cc3)nc3cnccn23)cc1	-11%	.	.	.	.	.
CC(C)c1nc2c(c(-c3ccc(Cl)cc3)n1)CCN([S+](=O)([O-])c1cccs1)CC2	4%[6.33 µM]	.	.	.	.	.
COc1ccc(NC(=O)N2CCCC(c3nc(-c4ccc(OC)cc4)no3)C2)cc1 (stereo not drawn)	-5%	?	?	9%	-14%	?
O=C(Cn1nnc2ccccc21)c1cccc([N+](=O)[O-])c1	-12%	19%	-15%	-6%	8%	-10%
CCNC(=S)N(CCN(C)C)Cc1cc2cc(OCC)ccc2[nH]c1=O	-9%	-3%	-26%	-15%	12%	?
CCCC1CCc2c(sc(N)c2C(N)=O)C1 (stereo not drawn)	?	11%	21µM*	-6%	-2%	16µM*
O=C(CCN1C(=O)/C(=C/c2ccc(F)cc2)SC1=S)NC1CCS(=O)(=O)C1 (stereo not drawn)	-20%	-6%	-10%	-7%	1%	-7%
CN1C(=O)[C@@](O)(CC(=O)c2ccccc2)c2cc(Br)ccc21	0%	.	6.5µM*	.	.	5.8µM*
COc1ccc(OC)c(S(=O)(=O)N2C[C@@H](F)C[C@H]2C(=O)N2CCc3ccccc3C2)c1	20%	.	.	.	.	.
O=C(CN(Cc1cccs1)S(=O)(=O)c1ccc(S(=O)(=O)NC2CCCCC2)cc1)Nc1ccccc1	6%	-6%[10 µM]	18µM*	-9%	?	21µM*
COc1cccc(/C=N/NC(=O)Cn2nc([N+](=O)[O-])cc2C)c1	4%	29%	-19%	-8%	?	16%
O=[N+]([O-])c1nn(-c2ccc3c(c2)OCCO3)n(O)c1=NC1CCCCC1	4%	27%	?	?	?	21µM*
